The panel holds about 83,000 compounds, 20% with a hit somewhere; the sample as a whole holds those more often.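 Activity criterion: percent growth below 10, measured after cells in 96-well plates were exposed to a single compound concentration for 48 hours.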 Unmarked numbers belong to inactive results. The source made the active and inactive calls.
Columns and labels:
Experiment in all cases: NCI-60 one-dose screen, 48 h (100 = growth as untreated, 0 = no growth, -100 = all killed)
Settings in all cases: 10 µM unless noted
NCI-H23 lung = system: NCI-H23 lung
NCI-H226 lung = system: NCI-H226 lung
NCI-H322M lung = system: NCI-H322M lung
HOP-62 NSCLC = system: HOP-62 NSCLC
NCI-H460 lung = system: NCI-H460 lung
HOP-92 NSCLC = system: HOP-92 NSCLC
NCI-H522 lung = system: NCI-H522 lung
A549/ATCC NSCLC = system: A549/ATCC NSCLC
786-0 renal = system: 786-0 renal
COLO 205 colon = system: COLO 205 colon
DU-145 prostate = system: DU-145 prostate
K-562 leukemia = system: K-562 leukemia
MALME-3M melanoma = system: MALME-3M melanoma
MDA-MB-231 breast = system: MDA-MB-231 breast
RXF 393 renal = system: RXF 393 renal
SF-268 CNS = system: SF-268 CNS
SF-295 CNS = system: SF-295 CNS
SF-539 CNS = system: SF-539 CNS
UACC-257 melanoma = system: UACC-257 melanoma
M14 melanoma = system: M14 melanoma

| Compound | growth (NCI-H23 lung) | growth (NCI-H226 lung) | growth (NCI-H322M lung) | growth (HOP-62 NSCLC) | growth (NCI-H460 lung) | growth (HOP-92 NSCLC) | growth (NCI-H522 lung) | growth (A549/ATCC NSCLC) | growth (786-0 renal) | growth (COLO 205 colon) | growth (DU-145 prostate) | growth (K-562 leukemia) | growth (MALME-3M melanoma) | growth (MDA-MB-231 breast) | growth (RXF 393 renal) | growth (SF-268 CNS) | growth (SF-295 CNS) | growth (SF-539 CNS) | growth (UACC-257 melanoma) | growth (M14 melanoma) |
| --- | --- | --- | --- | --- | --- | --- | --- | --- | --- | --- | --- | --- | --- | --- | --- | --- | --- | --- | --- | --- |
| Cn1cc(-c2cc3nc(-c4c[nH]c5ccccc45)cc(N)n3n2)c2ccccc21 | -56.9% (active) | 5.22% (active) | 19.4% | -68.2% (active) | -75.5% (active) | -29.4% (active) | -65.5% (active) | -81.7% (active) | -90.6% (active) | -88.8% (active) | 11.6% | -7.67% (active) | -92.8% (active) | -93.2% (active) | 82.7% | 77.1% | -61.2% (active) | -97.4% (active) | -88.4% (active) | -60.5% (active) |
| O=C(CSc1nc2ccccc2c(=O)[nH]1)NNC(=O)c1ccccc1Cl | 104% | 111% | 116% | 115% | 106% | 100% | 104% | 92.3% | 97.1% | 124% | 110% | 103% | 105% | 99.8% | 117% | 106% | 112% | 96.5% | 95% | 110% |
| NNc1ncnc2sc3c(c12)CCN(Cc1ccccc1)C3 | 73.2% | 38.9% | 40.9% | 58% | 37.3% | 77.7% | 2.62% (active) | 75.1% | 59.1% | 16.6% | 61.7% | 19% | 70.4% | 40.8% | 69.3% | 43.8% | 45.2% | 52.8% | 47% | 62.9% |
| Cn1cc(-c2cc(N)n3nc(-c4c[nH]c5ccc(F)cc45)cc3n2)c2cc(Br)cnc21 | 94.3% | 68.6% | 80.1% | 71.1% | 57.5% | 27.3% | 27.6% | 54% | 44.4% | 119% | 69.9% | -69% (active) | 75.6% | 13.2% | 11.7% | 89.3% | 69.6% | 52.8% | 84.6% | 55.4% |
| COc1nc(N)ncc1-c1ccc2ncnc(N3CCc4cc(F)c(Cl)cc43)c2c1 | 34.2% | -40.3% (active) | 3.86% (active) | -54.4% (active) | -21.5% (active) | -23.8% (active) | 41.1% | 3.34% (active) | -74.9% (active) | -55.5% (active) | 30.6% | 31.6% | 64.3% | -22.7% (active) | -46.2% (active) | 54.2% | 17.9% | 1.76% (active) | 78.8% | 62.4% |
| Cc1ccc(/C=C/C(=O)c2ccc(S(=O)(=O)NCCNc3nc(N(C)C)nc(N4CCOCC4)n3)cc2)cc1 | 95% | 91.7% | 93.7% | 114% | 103% | 93.2% | 72.3% | 80.4% | 73% | 114% | 95.3% | 6.8% (active) | 108% | 85% | 85% | 79.6% | 94.4% | 81.7% | 85.7% | 95.5% |
| COc1cc2cc(C(=O)N3C[C@@H](CCl)c4c3cc(OC(=O)N(CCC(=O)N3CCN(C)CC3)[C@H]3CCSSC3)c3ccccc43)[nH]c2c(OC)c1OC | -87% (active) | -15.3% (active) | -23% (active) | -17.8% (active) | -72.6% (active) | -7.53% (active) | -80.5% (active) | -37.3% (active) | -79.8% (active) | -65.7% (active) | -10.5% (active) | -8.96% (active) | -96.7% (active) | -74.8% (active) | -94.5% (active) | -10.3% (active) | -65.9% (active) | -80.3% (active) | -61.9% (active) | -77.2% (active) |
| NCCCCn1c(SCCc2c[nH]c3ccccc23)nnc1-c1ccc2ccccc2n1 | 11.4% | 55.2% | 18.1% | -49.7% (active) | -76.9% (active) | -8.52% (active) | -73.1% (active) | 8.17% (active) | -92.3% (active) | -66.6% (active) | 42.8% | -35.4% (active) | -99.4% (active) | -83.7% (active) | -38.3% (active) | 42.4% | -83.4% (active) | -99% (active) | -89.8% (active) | -90.1% (active) |
| CCC(=O)c1c2c(c3ccc4c5ccccc5ccc4n13)C(=O)c1ccccc1C2=O | 44.5% | 45.7% | 59.1% | 81.7% | 6.66% (active) | 117% | 86.8% | 31.7% | 96.4% | 75.8% | 20.3% | 96.7% | -87.5% (active) | 83% | 109% | 95.4% | 65.8% | 77.8% | 71.6% | 24.6% |
| Fc1ccccc1CNc1nc(SCCN2CCOCC2)nc2c1cnn2CC(Cl)c1ccc(Br)cc1 (stereo not given) | 45.1% | 31.8% | 75.2% | 40% | 17% | 26% | 58.1% | 27.7% | 8.8% (active) | -9.47% (active) | 60.5% | 3.13% (active) | -15.7% (active) | 12.6% | -13.9% (active) | 41.4% | -3.31% (active) | -3.45% (active) | 8.02% (active) | 29% |
| O=C(Cn1c(-c2ccccc2)nc2ccccc21)N=Nc1c(O)[nH]c2ccc(Cl)cc12 | 20.8% | -62.1% (active) | 5% (active) | -58.6% (active) | 3.44% (active) | -41.7% (active) | 40.5% | 6.42% (active) | -18.5% (active) | -40.3% (active) | 6.32% (active) | 10.6% | 5.8% (active) | -42% (active) | -63.8% (active) | 7.18% (active) | -40% (active) | -46.6% (active) | 36.5% | 14.9% |
| CS(=O)(=O)Nc1cc(-c2ccc3ncnc(N4CCc5cc(F)c(Cl)cc54)c3c2)cnc1Cl | 4.88% (active) | 8.15% (active) | 8.81% (active) | 27.8% | 12.1% | -20.7% (active) | 17.7% | -3.2% (active) | 4.55% (active) | -1.45% (active) | 10.5% | 35.8% | -21.2% (active) | -17.8% (active) | -5.59% (active) | 14.9% | -23.8% (active) | -22.7% (active) | -2.81% (active) | 9.59% (active) |
| Cc1nc2sccn2c1-c1nnc(SCc2ccccc2)o1 | 86.1% | 75.5% | 90.4% | 99.9% | 99.6% | 71.9% | 78.2% | 91.2% | 76.1% | 112% | 96.6% | 75.8% | 106% | 98.6% | 78.9% | 105% | 82.5% | 93.4% | 94% | 96.7% |
| O=C1Nc2ccc(F)cc2/C1=C/C(=O)c1cc2ccccc2oc1=O | 96.1% | 86% | 104% | 97.3% | 104% | 94.7% | -7.22% (active) | 108% | 112% | 105% | 111% | 33.9% | 71.2% | 91.8% | 83.4% | 106% | 108% | 105% | 96.3% | 89.1% |
